The record followed here is PMC7862700, “An all-to-all approach to the identification of sequence-specific readers for epigenetic DNA modifications on cytosine”.

Holding throughout (experiment): DAPPL (digital affinity profiling via proximity ligation, sequencing); 10 mM Tris-HCl pH 7.5, 50 mM NaCl, 1 mM DTT, 4% glycerol, room temperature, 30 min; GST-TFs on glutathione beads, 16-mer random dsDNA library, 0.1% formaldehyde crosslink after washing; high values mean tight binding
Test [1] deals with T1, FLI1 (Homo sapiens, UniProt Q01543 1-452).
T1 sequence: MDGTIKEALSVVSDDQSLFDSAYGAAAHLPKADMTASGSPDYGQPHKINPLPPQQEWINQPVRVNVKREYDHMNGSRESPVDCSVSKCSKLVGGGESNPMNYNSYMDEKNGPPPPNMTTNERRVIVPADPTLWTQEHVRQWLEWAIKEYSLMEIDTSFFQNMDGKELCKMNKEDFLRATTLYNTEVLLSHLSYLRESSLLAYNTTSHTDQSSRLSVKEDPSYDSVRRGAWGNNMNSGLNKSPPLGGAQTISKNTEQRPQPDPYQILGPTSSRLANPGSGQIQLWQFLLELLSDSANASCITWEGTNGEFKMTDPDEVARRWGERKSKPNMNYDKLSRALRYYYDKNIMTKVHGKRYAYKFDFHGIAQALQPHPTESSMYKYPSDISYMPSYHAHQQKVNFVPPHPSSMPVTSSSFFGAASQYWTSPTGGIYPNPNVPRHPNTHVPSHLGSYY
The conditions noted are these: protein: recombinant; tags: N-terminal GST; dsDNA, one strand shown. The gist of the method: (§1)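 Beads coated with glutathione captured GST-fused human transcription factors that had been expressed in yeast, and the factors were then given DNA barcodes and pooled with a tag-only sample. The pools were incubated with 200 nmole of a random double-stranded 16-mer DNA library in Tris/NaCl/DTT/glycerol buffer for 30 min at room temperature, washed, crosslinked with 0.1% formaldehyde and proximity-ligated with BsaI/T4 ligase at 37 °C for 1 h. PCR amplification and Illumina NextSeq500 sequencing came last. Binding signal is each hexamer's read frequency for a factor divided by its frequency for the tag-only sample.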

The target in test [2] is T2, ELK1 (Homo sapiens, UniProt P19419 1-428).
T2 sequence: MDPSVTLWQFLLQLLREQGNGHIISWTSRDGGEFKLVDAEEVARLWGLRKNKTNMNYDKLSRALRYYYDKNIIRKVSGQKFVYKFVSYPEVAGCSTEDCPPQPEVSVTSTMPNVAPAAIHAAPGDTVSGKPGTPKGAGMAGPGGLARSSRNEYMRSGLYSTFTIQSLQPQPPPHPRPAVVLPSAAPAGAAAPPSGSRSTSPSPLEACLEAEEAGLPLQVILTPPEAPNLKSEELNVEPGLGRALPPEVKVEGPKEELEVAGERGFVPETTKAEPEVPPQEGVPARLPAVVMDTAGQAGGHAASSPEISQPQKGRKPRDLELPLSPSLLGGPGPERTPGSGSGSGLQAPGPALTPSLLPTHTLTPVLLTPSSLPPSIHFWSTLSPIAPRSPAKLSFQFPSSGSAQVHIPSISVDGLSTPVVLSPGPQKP
As to conditions: protein: recombinant; tags: N-terminal GST; dsDNA, one strand shown. The gist of the method:
as §1

For test [3], the target named is T3, GABPA (Homo sapiens, UniProt Q06546 1-454).
T3 sequence: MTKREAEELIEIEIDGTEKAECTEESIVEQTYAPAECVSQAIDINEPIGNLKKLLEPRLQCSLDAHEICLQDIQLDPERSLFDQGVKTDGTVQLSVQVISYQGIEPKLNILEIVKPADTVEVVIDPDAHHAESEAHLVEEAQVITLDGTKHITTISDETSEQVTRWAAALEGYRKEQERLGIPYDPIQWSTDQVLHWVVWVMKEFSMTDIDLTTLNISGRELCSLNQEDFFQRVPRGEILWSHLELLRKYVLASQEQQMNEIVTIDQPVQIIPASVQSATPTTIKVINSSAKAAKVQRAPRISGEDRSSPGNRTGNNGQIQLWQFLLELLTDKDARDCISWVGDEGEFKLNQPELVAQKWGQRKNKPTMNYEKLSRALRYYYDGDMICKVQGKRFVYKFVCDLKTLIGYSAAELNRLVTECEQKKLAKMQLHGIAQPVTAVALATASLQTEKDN
The conditions noted are these: protein: recombinant; tags: N-terminal GST; dsDNA, one strand shown. In a few lines: as §1

The target in test [4] is T4, ERG (Homo sapiens, UniProt P11308 1-479).
T4 sequence: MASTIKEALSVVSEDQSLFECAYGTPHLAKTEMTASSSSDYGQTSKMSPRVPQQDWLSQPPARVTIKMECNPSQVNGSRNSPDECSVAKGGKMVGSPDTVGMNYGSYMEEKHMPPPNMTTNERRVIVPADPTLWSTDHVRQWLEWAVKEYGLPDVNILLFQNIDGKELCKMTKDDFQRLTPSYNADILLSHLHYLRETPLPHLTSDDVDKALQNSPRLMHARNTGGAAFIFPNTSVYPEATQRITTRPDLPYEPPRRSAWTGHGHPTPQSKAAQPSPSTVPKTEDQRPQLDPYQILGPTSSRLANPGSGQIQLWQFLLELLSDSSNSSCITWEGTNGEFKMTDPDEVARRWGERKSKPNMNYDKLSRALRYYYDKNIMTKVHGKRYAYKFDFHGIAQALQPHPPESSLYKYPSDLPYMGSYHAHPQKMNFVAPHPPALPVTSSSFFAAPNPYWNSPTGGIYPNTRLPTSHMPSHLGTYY
The conditions noted are these: protein: recombinant; tags: N-terminal GST; dsDNA, one strand shown. The gist of the method:
as §1

For test [5], the target named is ELF1 (Homo sapiens, UniProt P32519 1-619). The conditions noted are these: protein: recombinant; tags: N-terminal GST; dsDNA, one strand shown. In a few lines:
as §1

Test [6] addresses T5, EHF (Homo sapiens, UniProt Q9NZC4 1-300).
T5 sequence: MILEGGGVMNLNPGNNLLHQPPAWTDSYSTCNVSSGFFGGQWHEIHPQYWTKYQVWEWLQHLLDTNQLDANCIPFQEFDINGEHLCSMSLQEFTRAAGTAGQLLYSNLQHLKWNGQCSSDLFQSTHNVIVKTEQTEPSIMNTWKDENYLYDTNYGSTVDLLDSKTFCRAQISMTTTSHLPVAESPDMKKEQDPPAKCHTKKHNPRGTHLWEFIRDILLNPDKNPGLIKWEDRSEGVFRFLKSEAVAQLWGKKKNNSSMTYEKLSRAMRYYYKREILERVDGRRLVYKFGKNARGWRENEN
The conditions noted are these: protein: recombinant; tags: N-terminal GST; dsDNA, one strand shown. In a few lines:
as §1

In test [7] the target is SPI1 (Homo sapiens, UniProt P17947 1-270). The conditions noted are these: protein: recombinant; tags: N-terminal GST; dsDNA, one strand shown. In a few lines:
as §1

Test [8] deals with SPIB (Homo sapiens, UniProt Q01892 1-262). The conditions noted are these: protein: recombinant; tags: N-terminal GST; dsDNA, one strand shown. In a few lines: as §1
For test [9], the target named is T6, ELK3 (Homo sapiens, UniProt P41970 1-407).
T6 sequence: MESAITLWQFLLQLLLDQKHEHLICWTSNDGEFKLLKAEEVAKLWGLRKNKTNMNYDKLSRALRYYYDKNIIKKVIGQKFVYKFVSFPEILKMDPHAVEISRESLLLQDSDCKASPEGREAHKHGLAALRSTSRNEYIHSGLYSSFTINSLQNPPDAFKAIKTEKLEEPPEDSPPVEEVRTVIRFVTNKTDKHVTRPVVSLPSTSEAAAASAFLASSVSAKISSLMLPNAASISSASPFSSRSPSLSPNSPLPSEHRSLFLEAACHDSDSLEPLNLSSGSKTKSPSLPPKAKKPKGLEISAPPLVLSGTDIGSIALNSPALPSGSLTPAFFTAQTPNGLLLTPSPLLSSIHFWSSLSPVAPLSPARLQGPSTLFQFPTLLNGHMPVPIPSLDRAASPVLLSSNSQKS
The conditions noted are these: protein: recombinant; tags: N-terminal GST; dsDNA, one strand shown. The gist of the method: as §1

Test [10] addresses T7, FEV (Homo sapiens, UniProt Q99581 1-238).
T7 sequence: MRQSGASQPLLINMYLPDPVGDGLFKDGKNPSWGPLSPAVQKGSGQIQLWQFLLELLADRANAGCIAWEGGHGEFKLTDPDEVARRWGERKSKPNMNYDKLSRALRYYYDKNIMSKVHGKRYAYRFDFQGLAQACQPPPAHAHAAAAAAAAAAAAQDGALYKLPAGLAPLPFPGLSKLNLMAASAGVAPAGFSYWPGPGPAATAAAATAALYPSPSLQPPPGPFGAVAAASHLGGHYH
The conditions noted are these: protein: recombinant; tags: N-terminal GST; dsDNA, one strand shown. In a few lines: as §1

Test [11] addresses ETV5 (Homo sapiens, UniProt P41161 1-510). The conditions noted are these: protein: recombinant; tags: N-terminal GST; dsDNA, one strand shown. In a few lines:
as §1

Test [12] deals with HSF1 (Homo sapiens, UniProt Q00613 1-529). As to conditions: protein: recombinant; tags: N-terminal GST; chain copies: 3; dsDNA, one strand shown. In a few lines:
as §1

For test [13], the target named is ELF4 (Homo sapiens, UniProt Q99607 1-663). The conditions noted are these: protein: recombinant; tags: N-terminal GST; dsDNA, one strand shown. In a few lines:
as §1

Test [14] has as its target T8, ELK4 (Homo sapiens, UniProt P28324-2 1-405).
T8 sequence: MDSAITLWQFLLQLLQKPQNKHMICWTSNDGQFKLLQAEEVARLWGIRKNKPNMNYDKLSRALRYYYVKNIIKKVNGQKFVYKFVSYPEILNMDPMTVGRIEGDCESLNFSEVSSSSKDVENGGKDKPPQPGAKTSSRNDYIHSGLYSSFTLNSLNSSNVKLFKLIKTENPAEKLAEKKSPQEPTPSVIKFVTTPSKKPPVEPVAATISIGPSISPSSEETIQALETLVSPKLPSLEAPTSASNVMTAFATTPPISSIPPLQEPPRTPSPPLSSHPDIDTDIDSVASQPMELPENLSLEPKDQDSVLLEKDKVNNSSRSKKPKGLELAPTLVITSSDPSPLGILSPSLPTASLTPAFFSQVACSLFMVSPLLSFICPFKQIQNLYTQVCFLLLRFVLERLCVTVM
As to conditions: protein: recombinant; tags: N-terminal GST; dsDNA, one strand shown. The gist of the method: as §1

The target of test [15] is T9, ETV2 (Homo sapiens, UniProt O00321 1-342).
T9 sequence: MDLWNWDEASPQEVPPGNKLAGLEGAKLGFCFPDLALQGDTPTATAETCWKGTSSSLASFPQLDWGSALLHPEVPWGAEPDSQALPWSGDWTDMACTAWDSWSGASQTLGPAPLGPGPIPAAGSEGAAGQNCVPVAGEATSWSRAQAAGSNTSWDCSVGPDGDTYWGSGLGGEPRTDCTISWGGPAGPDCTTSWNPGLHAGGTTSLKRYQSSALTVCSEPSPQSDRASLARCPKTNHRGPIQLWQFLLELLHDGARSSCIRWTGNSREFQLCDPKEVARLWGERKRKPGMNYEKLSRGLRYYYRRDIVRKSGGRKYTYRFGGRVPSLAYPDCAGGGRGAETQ
As to conditions: protein: recombinant; tags: N-terminal GST; dsDNA, one strand shown. The gist of the method:
as §1

Test [16] has as its target T10, ELF3 (Homo sapiens, UniProt P78545 1-371).
T10 sequence: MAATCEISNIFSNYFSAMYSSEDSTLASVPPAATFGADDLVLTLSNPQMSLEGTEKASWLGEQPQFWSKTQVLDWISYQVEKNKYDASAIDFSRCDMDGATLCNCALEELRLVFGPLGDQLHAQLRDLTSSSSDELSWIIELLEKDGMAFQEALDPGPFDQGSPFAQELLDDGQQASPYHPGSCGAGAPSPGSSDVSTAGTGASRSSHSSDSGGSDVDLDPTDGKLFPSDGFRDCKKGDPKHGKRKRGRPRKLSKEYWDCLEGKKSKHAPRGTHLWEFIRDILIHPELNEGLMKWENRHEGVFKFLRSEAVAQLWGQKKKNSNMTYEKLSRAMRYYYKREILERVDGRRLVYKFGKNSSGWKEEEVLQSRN
As to conditions: protein: recombinant; tags: N-terminal GST; dsDNA, one strand shown. In a few lines: as §1

The target in test [17] is CRX (Homo sapiens, UniProt O43186 1-299). The conditions noted are these: protein: recombinant; tags: N-terminal GST; dsDNA, one strand shown. In a few lines: as §1
Test [18] addresses ETV1 (Homo sapiens, UniProt P50549 1-477). As to conditions: protein: recombinant; tags: N-terminal GST; dsDNA, one strand shown. In a few lines: as §1

Sequence of CRX (O43186 whole entry): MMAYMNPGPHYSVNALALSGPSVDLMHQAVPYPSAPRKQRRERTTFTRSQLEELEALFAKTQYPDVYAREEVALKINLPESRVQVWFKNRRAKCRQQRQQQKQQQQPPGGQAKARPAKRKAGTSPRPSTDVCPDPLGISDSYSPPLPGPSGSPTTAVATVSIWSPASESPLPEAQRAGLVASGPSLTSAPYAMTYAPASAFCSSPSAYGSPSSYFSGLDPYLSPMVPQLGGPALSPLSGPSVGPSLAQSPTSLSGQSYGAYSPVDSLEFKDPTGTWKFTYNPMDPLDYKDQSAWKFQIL
Sequence of SPIB (Q01892 whole entry): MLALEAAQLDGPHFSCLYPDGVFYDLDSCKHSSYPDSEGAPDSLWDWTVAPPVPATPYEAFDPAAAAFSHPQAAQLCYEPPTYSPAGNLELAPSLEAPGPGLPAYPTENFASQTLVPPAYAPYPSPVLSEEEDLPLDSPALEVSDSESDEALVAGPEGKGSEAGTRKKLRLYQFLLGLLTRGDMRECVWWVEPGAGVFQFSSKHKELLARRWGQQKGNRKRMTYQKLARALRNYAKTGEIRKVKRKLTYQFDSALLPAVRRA
Sequence of ELF1 (P32519 whole entry): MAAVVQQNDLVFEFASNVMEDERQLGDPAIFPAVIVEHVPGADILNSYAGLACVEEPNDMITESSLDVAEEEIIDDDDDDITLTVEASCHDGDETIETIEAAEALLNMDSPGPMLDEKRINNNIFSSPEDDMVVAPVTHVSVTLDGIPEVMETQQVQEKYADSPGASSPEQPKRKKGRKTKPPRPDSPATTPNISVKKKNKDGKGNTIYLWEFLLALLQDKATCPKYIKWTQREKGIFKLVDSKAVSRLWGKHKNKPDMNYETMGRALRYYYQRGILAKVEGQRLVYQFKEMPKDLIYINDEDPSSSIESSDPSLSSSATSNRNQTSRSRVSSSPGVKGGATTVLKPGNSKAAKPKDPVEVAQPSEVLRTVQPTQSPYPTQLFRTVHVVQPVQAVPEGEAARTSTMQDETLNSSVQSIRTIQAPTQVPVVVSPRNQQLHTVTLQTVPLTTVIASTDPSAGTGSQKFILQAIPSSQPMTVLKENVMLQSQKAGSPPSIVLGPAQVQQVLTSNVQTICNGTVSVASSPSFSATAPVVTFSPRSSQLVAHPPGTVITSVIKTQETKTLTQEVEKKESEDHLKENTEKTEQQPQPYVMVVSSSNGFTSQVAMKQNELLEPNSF
Sequence of ETV1 (P50549 whole entry): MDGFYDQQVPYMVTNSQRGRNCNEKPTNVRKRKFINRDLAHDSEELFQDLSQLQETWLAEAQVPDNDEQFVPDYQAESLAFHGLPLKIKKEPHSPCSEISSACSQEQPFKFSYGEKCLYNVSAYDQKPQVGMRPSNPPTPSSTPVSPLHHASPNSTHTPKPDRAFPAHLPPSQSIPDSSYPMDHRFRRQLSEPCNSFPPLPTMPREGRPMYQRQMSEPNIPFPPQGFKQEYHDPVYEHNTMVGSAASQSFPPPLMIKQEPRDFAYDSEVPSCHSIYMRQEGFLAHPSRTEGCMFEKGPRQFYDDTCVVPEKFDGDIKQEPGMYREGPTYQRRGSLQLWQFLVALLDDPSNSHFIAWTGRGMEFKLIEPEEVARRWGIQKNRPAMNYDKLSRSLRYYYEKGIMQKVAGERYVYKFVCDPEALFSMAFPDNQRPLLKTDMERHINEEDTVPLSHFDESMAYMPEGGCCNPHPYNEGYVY
Sequence of ETV5 (P41161 whole entry): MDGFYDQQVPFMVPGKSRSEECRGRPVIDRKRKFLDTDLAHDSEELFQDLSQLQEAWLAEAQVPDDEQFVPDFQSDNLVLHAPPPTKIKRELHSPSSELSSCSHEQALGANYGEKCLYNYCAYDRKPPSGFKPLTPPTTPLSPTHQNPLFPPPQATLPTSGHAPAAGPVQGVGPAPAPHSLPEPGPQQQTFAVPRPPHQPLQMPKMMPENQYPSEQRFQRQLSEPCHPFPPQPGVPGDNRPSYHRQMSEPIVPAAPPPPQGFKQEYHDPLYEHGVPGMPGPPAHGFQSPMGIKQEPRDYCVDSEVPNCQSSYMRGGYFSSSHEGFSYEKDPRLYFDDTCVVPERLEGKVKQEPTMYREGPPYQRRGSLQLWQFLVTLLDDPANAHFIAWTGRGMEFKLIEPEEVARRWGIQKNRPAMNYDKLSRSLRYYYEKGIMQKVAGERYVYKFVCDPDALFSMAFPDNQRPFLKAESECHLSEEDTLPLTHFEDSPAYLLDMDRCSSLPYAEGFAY
Sequence of ELF4 (Q99607 whole entry): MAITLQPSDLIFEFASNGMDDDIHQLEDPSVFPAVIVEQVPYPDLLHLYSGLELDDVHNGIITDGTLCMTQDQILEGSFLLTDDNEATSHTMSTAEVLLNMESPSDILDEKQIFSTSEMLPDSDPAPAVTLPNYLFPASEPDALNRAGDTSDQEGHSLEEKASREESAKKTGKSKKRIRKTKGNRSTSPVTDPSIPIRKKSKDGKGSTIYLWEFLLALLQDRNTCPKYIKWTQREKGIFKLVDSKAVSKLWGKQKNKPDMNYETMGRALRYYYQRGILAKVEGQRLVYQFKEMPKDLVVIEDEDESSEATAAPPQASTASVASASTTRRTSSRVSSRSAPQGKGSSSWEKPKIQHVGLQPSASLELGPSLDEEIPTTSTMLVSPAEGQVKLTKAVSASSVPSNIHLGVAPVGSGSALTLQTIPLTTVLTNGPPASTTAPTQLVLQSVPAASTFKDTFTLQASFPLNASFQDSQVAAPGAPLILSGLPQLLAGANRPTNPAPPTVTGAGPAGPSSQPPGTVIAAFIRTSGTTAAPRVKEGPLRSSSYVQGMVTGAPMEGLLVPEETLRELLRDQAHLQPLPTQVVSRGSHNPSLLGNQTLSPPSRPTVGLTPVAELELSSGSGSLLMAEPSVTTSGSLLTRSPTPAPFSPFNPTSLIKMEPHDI
Sequence of HSF1 (Q00613 whole entry): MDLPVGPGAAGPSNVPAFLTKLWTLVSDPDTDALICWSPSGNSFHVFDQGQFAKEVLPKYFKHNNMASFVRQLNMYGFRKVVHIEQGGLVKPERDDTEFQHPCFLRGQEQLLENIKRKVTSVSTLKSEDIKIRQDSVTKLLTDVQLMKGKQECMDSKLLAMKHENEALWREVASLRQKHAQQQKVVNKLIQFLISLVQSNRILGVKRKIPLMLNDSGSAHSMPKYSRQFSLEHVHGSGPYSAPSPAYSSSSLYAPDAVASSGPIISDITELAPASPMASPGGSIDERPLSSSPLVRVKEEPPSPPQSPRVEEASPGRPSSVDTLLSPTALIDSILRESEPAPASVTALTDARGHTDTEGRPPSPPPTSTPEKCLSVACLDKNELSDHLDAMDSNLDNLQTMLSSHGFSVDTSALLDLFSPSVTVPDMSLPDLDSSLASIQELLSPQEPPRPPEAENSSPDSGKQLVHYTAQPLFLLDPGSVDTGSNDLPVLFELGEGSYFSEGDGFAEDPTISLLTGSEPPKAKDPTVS

Regarding ACAAGC, the binding signal in test [1] is 1.1 fold enrichment (6-mer frequency, TF over GST control); in test [2] it was 1.11 fold enrichment (6-mer frequency, TF over GST control); in test [3], 1.09 fold enrichment (6-mer frequency, TF over GST control); in test [4] it was 1.08 fold enrichment (6-mer frequency, TF over GST control); in test [5] it was 1.1 fold enrichment (6-mer frequency, TF over GST control); in test [6], 1.08 fold enrichment (6-mer frequency, TF over GST control). The binding signal was 1.04 fold enrichment (6-mer frequency, TF over GST control) in [7]; 1.12 fold enrichment (6-mer frequency, TF over GST control) in [8]; 1.16 fold enrichment (6-mer frequency, TF over GST control) in test [9]; 1.09 fold enrichment (6-mer frequency, TF over GST control) in test [10]; 1.12 fold enrichment (6-mer frequency, TF over GST control) in test [11]; 1.01 fold enrichment (6-mer frequency, TF over GST control) in test [12]. Further, the binding signal was 1.13 fold enrichment (6-mer frequency, TF over GST control) in test [13]; 1.12 fold enrichment (6-mer frequency, TF over GST control) in [14]; 1.06 fold enrichment (6-mer frequency, TF over GST control) in test [15]; 1.07 fold enrichment (6-mer frequency, TF over GST control) in test [16]; 1.07 fold enrichment (6-mer frequency, TF over GST control) in test [17]; 1.16 fold enrichment (6-mer frequency, TF over GST control) in test [18].
